Test results reported in ChEMBL document CHEMBL4513146, “CO-ADD screening of Karazin Kharkiv National University (Ukraine) compounds”.
Potency and affinity values are given separately.

Experiments:
Klebsiella pneumoniae = settings: Concentration 32 ug.mL-1;; ASSAY_TEST Inhibition of Bacterial Growth; detection method Absorption (OD600); MEDIA CAMHB; plate type 384well; NBS; CORNING #3640; time 18 hr
Candida albicans = settings: Concentration 32 ug.mL-1; ASSAY_TEST Inhibition of Fungal Growth; detection method Absorption (OD530)
Cryptococcus neoformans = settings: Concentration 32 ug.mL-1; ASSAY_TEST Inhibition of Fungal Growth; detection method Resazurin; Absorption (OD600-OD570); plate type 384well; NBS; CORNING #3640

| SMILES | Inhibition (Klebsiella pneumoniae) [%] | Inhibition (Candida albicans) [%] | Inhibition (Cryptococcus neoformans) [%] |
| --- | --- | --- | --- |
| COc1ccc(CN(c2ccc(F)cc2)S(=O)(=O)c2ccc3nnc(C)n3c2)cc1F | 2.68 | 1.42 | -6.58 |
| COc1ccccc1CNC(=O)Cn1nc2c(N3CCCCCC3)nccn2c1=O | 8.05 | 3.98 | -7.24 |
| COc1ccc(CNC(=O)Cn2nc3c4cc(-c5ccc(OC)cc5)nn4ccn3c2=O)cc1 | 9.14 | -2.24 | -14.67 |
| COc1ccccc1-n1ccn2c(SCC(=O)NCc3ccc(Cl)cc3)nnc2c1=O | 9.61 | 4.77 | -6.31 |
| Cc1ccc(NC(=O)Cn2nc3cc(C)nc(Nc4ccc(F)cc4)n3c2=O)cc1 | 11.23 | 3.22 | -24.95 |
| C=Cc1ccc(CN(c2ccc(Cl)cc2)S(=O)(=O)c2cccn3c(C)nnc23)cc1 | 7.52 | 0.36 | -8.75 |
| Cc1ccc(-n2ccn3c(=O)n(Cc4ccccc4F)nc3c2=O)cc1C | 7.33 | 0.26 | -12.8 |
| Cc1cccc(NC(=O)Cn2nc3c4cc(-c5ccc(Cl)cc5)nn4ccn3c2=O)c1C | 3.93 | 0.51 | -23.15 |
| COc1ccc(-c2nc(CSc3nc4ccccc4n4c(C(C)C)nnc34)c(C)o2)cc1OC | -2.06 | 3.02 | -7.98 |
| Cc1cccc(C)c1NC(=O)CSc1nnc2c3cc(-c4ccc(F)cc4)nn3ccn12 | -6.3 | 4.52 | -11.19 |
| COc1ccc(-c2cc3c4nnc(SCC(=O)NCc5ccc(C)cc5)n4ccn3n2)cc1 | 7.85 | 1.56 | -10.46 |
| COc1cccc(CNC(=O)Cn2nc3c4cc(-c5cc(C)ccc5C)nn4ccn3c2=O)c1OC | 6.77 | -1.47 | -13.57 |
| O=c1c2nnc(SCc3ccccc3)n2ccn1-c1ccc(Br)cc1 | 7.85 | 5.19 | -7.93 |
| CC(C)(C)Sc1ccc2nn(CC(=O)Nc3ccccc3Cl)c(=O)n2n1 | 9.71 | 5.29 | -25.66 |
| CCc1nnc2c(SCC(=O)Nc3ccc4c(c3)OCCO4)nc3ccccc3n12 | 7.64 | 5.98 | -5.14 |
| CC(C)c1nnc2c(SCC(=O)Nc3ccc(Br)cc3)nc3ccccc3n12 | 6.82 | 0.48 | 0.69 |
| O=C(CSc1nnc2c(=O)n(-c3ccc(F)cc3)ccn12)N1CCN(c2ccc(F)cc2)CC1 | -5.39 | -0.55 | -6.2 |
| Cc1ccc(NC(=O)Cn2nc3ccc(SC(C)(C)C)nn3c2=O)cc1C | 8.45 | 5.53 | -7.37 |
| CCCn1c(=O)c2sccc2n2c(=O)n(CC(=O)c3cccc(OC)c3)nc12 | 7.12 | 6.53 | -27.27 |
| O=C(Cn1nc2c3cc(-c4ccc(Cl)cc4)nn3ccn2c1=O)Nc1ccc2c(c1)OCO2 | 13.7 | -0.02 | -18.97 |
| Cc1cc2nn(CC(=O)N3CCCC3)c(=O)n2c(Nc2ccc(C)c(F)c2)n1 | 9.72 | 0.7 | -5.41 |

| SMILES | Inhibition (Klebsiella pneumoniae) [%] | Inhibition (Candida albicans) [%] | Inhibition (Cryptococcus neoformans) [%] |
| --- | --- | --- | --- |
| CSc1cccc(NC(=O)Cn2nc3c(SCc4ccc(Cl)cc4)nccn3c2=O)c1 | 7.71 | 19.01 | -40.36 |
| O=C(CSc1nnc2c(=O)n(-c3cccc(F)c3)ccn12)N1CCN(c2ccc(F)cc2)CC1 | 10.19 | 2.58 | -3.61 |
| COc1ccccc1N1CCN(C(=O)Cn2nc3ccc(-c4ccccc4)nn3c2=O)CC1 | 2.09 | 1.1 | -5.13 |
| CSc1ccc(CNC(=O)CCc2nnc3c(N4CCCCC4)nc4ccccc4n23)cc1 | 12.88 | 3.51 | -30.87 |
| CCOc1ccc(-n2ccn3c(SCC(=O)Nc4cccc(Cl)c4)nnc3c2=O)cc1 | 10.12 | 2.64 | -5.2 |
| O=C(CSc1nc2ccccc2n2cnnc12)Nc1ccc2c(c1)OCO2 | 0.58 | 2.55 | -24.91 |
| Cc1ccc(NC(=O)Cn2nc3ccc(-c4ccc(Cl)cc4)nn3c2=O)cc1 | 3.71 | 1.61 | -4.05 |
| CCCCOc1ccc(-c2cc3c4nnc(SCC(=O)Nc5c(C)cccc5CC)n4ccn3n2)cc1 | -16.94 | -2.13 | -12.87 |
| COc1ccc(-c2cc3c4nn(CC(=O)Nc5cc(C)ccc5OC)c(=O)n4ccn3n2)cc1 | 8.5 | 13.11 | -15.79 |
| CC(=O)c1cccc(NC(=O)CSc2nc3ccccc3n3c(C)nnc23)c1 | 2.18 | 5.91 | -6.11 |
| COc1ccc2[nH]cc(C(=O)CSc3nnc4c(=O)n(-c5ccc(C)c(C)c5)ccn34)c2c1 | 2.12 | 0.06 | -6.08 |
| O=C(Cn1nc2c3c4c(sc3ncn2c1=O)CCCC4)Nc1ccc2c(c1)OCO2 | 4.23 | 4.71 | -14.52 |
| CCc1nnc2c(S(=O)(=O)N(Cc3cccc(F)c3)c3ccccc3)cccn12 | 10.23 | 3.58 | -7.54 |
| Cc1ccc(Oc2nccn3c(=O)n(CC(=O)Nc4ccc(C)cc4Br)nc23)cc1 | 1.71 | 0.3 | -4.1 |
| Cc1cc2nn(CC(=O)Nc3cccc(F)c3)c(=O)n2c(Nc2ccc(F)c(C)c2)n1 | 7.53 | 6.76 | -7 |
| COc1cccc(-n2ccn3c(SCC(=O)Nc4ccc(Br)cc4)nnc3c2=O)c1 | -3.95 | 5.78 | -9.82 |
| O=c1c2sccc2n2c(SCc3cccc(C(F)(F)F)c3)nnc2n1Cc1cccs1 | 1.3 | 16.7 | -17.87 |
| Cc1cccc(C)c1NC(=O)CSc1nnc2c3cc(-c4ccccc4)nn3ccn12 | -14.45 | -0.49 | -6.46 |
| COc1ccc(-c2cc3c4nnc(SCC(=O)NCc5ccccc5Cl)n4ccn3n2)cc1 | 6.77 | 1.79 | -22.52 |
| Cc1cc(C)cc(Nc2nc(C)cc3nn(CC(=O)NCc4ccco4)c(=O)n23)c1 | 10.95 | 2.86 | -8.71 |
| O=C(Cn1nc2c(Oc3ccccc3)nccn2c1=O)Nc1ccc2c(c1)OCCO2 | 6.43 | 0.75 | -7.17 |

| SMILES | Inhibition (Klebsiella pneumoniae) [%] | Inhibition (Candida albicans) [%] | Inhibition (Cryptococcus neoformans) [%] |
| --- | --- | --- | --- |
| COc1ccc(NC(=O)CSc2nnc3ccc(C(=O)Nc4cccc(F)c4)cn23)cc1 | 4.36 | 3.08 | -2.63 |
| C=Cc1ccc(CN(c2cccc(Cl)c2)S(=O)(=O)c2cccn3c(C)nnc23)cc1 | 6.94 | 1.33 | -16.09 |
| CCc1nnc2c(SCC(=O)Nc3cccc(Br)c3)nc3ccccc3n12 | 4.36 | 4.07 | -27.47 |
| Cc1ccc2c(c1)N(C(=O)Cn1nc3ccc(SCc4ccc(Cl)cc4)nn3c1=O)CCO2 | 7.49 | 29.58 | -22.86 |
| CC(C)Cn1c(=O)c2sccc2n2c(=O)n(Cc3ccc(Cl)cc3)nc12 | 2.18 | -1.9 | -15.45 |
| COc1ccccc1-n1ccn2c(SCc3ccc(Cl)cc3)nnc2c1=O | 8.98 | 1.6 | -13.63 |
| CSc1cccc(NC(=O)Cn2nc3c(Sc4ccccc4)nccn3c2=O)c1 | 1.1 | 18.38 | -12.89 |
| COc1cccc(Oc2nccn3c(=O)n(CC(=O)Nc4ccc5c(c4)OCCO5)nc23)c1 | 1.41 | 7.65 | -9.22 |
| COc1ccc(CNC(=O)Cn2nc3c(Oc4cccc(C)c4C)nccn3c2=O)cc1 | 3.56 | -0.71 | -3.17 |
| O=C(Cn1nc2c3c4c(sc3ncn2c1=O)CCCC4)NCCc1ccc(Cl)cc1 | 9.47 | 7.92 | -14.7 |
| Cc1ccc(Cl)cc1NC(=O)Cn1nc2c(SC3CCCCC3)nccn2c1=O | 10.4 | -0.14 | -28.24 |
| CCc1ccccc1NC(=O)CSc1nnc2c(=O)n(-c3ccccc3)ccn12 | 11.56 | -0.14 | -23.92 |
| CCOc1ccc(-n2ccn3c(SCC(=O)c4ccccc4)nnc3c2=O)cc1 | 1.87 | 12.91 | -3.51 |
| CCc1ccc(NC(=O)Cn2nc3n(Cc4ccco4)c(=O)c4sccc4n3c2=O)cc1 | -2.12 | 5.72 | -17.39 |
| COc1cc(NC(=O)Cn2nc3c4c5c(sc4ncn3c2=O)CCCC5)cc(OC)c1OC | 9 | 0.11 | -14.64 |
| CCOC(=O)c1ccc(NC(=O)Cn2nc3c4cc(-c5ccc(C)c(C)c5)nn4ccn3c2=O)cc1 | 1.25 | 1.14 | -10.15 |
| COc1ccc(C)cc1NC(=O)CSc1nc2ccccc2n2cnnc12 | 9.24 | 2.39 | -3.58 |
| CCOc1ccc(NC(=O)Cn2nc3ccc(SCc4ccc(Cl)cc4)nn3c2=O)cc1 | 7.43 | 15.3 | -13.71 |
| CC(=O)c1ccc(NC(=O)Cn2nc3c4cc(-c5ccc(Cl)cc5)nn4ccn3c2=O)cc1 | 16.61 | 29.09 | -18.84 |
